A selection: hits, their analogues and other compounds. The true share with any hit is near 3.6%.
MazEF act – increases E. coli MazEF RNase cleavage of RNA; FAM/BHQ RNA-DNA oligo cleavage fluorescence, 5 h; activation, % at 20 µM; AID 504720; actives 0.32% (n = 350,000); in the data active = activation above about 50%
Target sequence (P0AE70 whole entry, looked up): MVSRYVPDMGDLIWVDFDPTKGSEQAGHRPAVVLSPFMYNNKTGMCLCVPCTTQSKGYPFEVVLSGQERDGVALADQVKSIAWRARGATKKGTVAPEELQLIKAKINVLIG
BoNT-A LC inh2 – BoNT A light chain protease inhibition. multiplex microsphere protease substrate cleavage, flow cytometry. inhibition, % at 10 µM. actives 0.17% (n = 360,000). AID 588499
Anthrax LF inh2 – inhibitors of Bacillus anthracis lethal factor protease | P15917 | multiplex microsphere protease cleavage assay, LF | inhibition, % at 10 µM | actives 0.12% (n = 360,000) | AID 588501
Autofluor counter – flagged as autofluorescent in microsphere protease counterscreen | compound autofluorescence counterscreen, microsphere flow cytometry; active compounds read high | fluorescence intensity (test concentration not listed) | actives 3.1% (n = 360,000); in the data active = fluorescence intensity above about 16000; inconclusive = no clear call, values can overlap the other calls
BoNT F protease – BoNT F light chain protease inhibition. inhibition, % at 10 µM. Multiplex microsphere protease cleavage assay, flow cytometry. AID 588497. actives 0.22% (n = 360,000); in the data active = inhibition above about 35%, passing the limit was not always enough; inconclusive = no clear call, values can overlap the other calls
A number is an active result; – = inactive; ? = inconclusive; · = no result given. Cut-off read from the data, not from the text of the source, unless noted: active = inhibition above about 30%; inconclusive = no clear call, values can overlap the other calls; inactive = below that.

SMILES	MazEF act	BoNT-A LC inh2	Anthrax LF inh2	Autofluor counter	BoNT F protease
CC(=O)c1ccc(NC(=O)CSC(C)C)cc1	–	–	–	22011	–
CCOC(=O)C1(C)CCN1C(=O)c1cc(OC)ccc1Br (centres undefined)	·	–	–	–	–
CSc1ccccc1NC(=O)c1c(C)noc1C	–	–	–	22017	–
CCN1CCN(C(c2cccs2)C(C)NC(=O)CC(C)C)CC1 (centres undefined)	–	–	–	–	–
Cc1ccc(S(=O)(=O)N2CCCC2C(=O)Nc2nc3ccccc3s2)cc1 (centres undefined)	–	–	–	20751	–
N#Cc1ccc(OCc2c(-c3ccccc3)nnn2CC(=O)O)cc1	·	–	–	–	–
COc1ccc(NC(=O)C(C)NS(=O)(=O)c2ccc(NC(C)=O)cc2)cc1Cl (centres undefined)	–	–	–	23479	–
COc1ccc(C)c(NC(=O)C2CC(=O)NC3=C2C(=O)CCC3)c1 (centres undefined)	–	–	–	–	–
Clc1cccc(Cl)c1Cn1cc(Br)cn1	–	–	–	16279	–
CCOc1ccc(NS(=O)(=O)c2ccc(C(=O)NCc3ccncc3)cc2)cc1	–	–	–	42543	–
COC(=O)C(C)n1cnc2c(nnn2-c2ccc(C)cc2)c1=O (centres undefined)	–	–	–	–	–
Cc1nn(CC(=O)O)c(C)c1C	–	–	–	21501	–
CCOC(=O)c1c(C)[nH]c(C(=O)NCc2ccccn2)c1C	–	–	–	?	–
CCOC(=O)c1ccc(N2C(=O)c3n[nH]c(-c4ccco4)c3C2c2cccc([N+](=O)[O-])c2)cc1 (centres undefined)	–	–	–	–	–
COc1ccc(N(CC(=O)Nc2ccc(S(=O)(=O)N3CCCCC3)cc2)S(C)(=O)=O)cc1OC	–	?	–	19464	–
Nc1cc(=O)[nH]c(SCC(=O)Nc2cccc(Cl)c2)n1	–	–	–	17592	–
CSc1ccccc1NC(=O)C1CCCO1 (centres undefined)	–	–	–	22505	–
Cc1ccc2c(c1)CCCN2C(=O)C1CCCO1 (centres undefined)	–	–	–	22991	–
O=C(OC1CCN(c2ncc(C(F)(F)F)cc2Cl)CC1)c1ccccc1	–	–	–	22198	–
O=C(NCc1cccnc1)c1noc2c1CCCCC2	–	–	–	–	–
C=CCn1cc(C(=O)NCCCOCC)c(=O)c2cc(S(=O)(=O)N(CC)CC)ccc21	–	–	–	23558	–
O=C(CC1NCCNC1=O)Nc1ccccc1 (centres undefined)	–	–	–	–	–
COc1ccc(Cl)cc1N1C(=NC(=O)C2CCCO2)SC2CS(=O)(=O)CC21 (centres undefined)	–	–	–	–	–
CCOC(=O)c1cnc(Nc2nc3ccccc3o2)nc1C	–	–	–	20539	–
COc1ccc(CN2C(=O)c3cccnc3C2O)cc1 (centres undefined)	–	–	–	–	–
SMILES	MazEF act	BoNT-A LC inh2	Anthrax LF inh2	Autofluor counter	BoNT F protease
O=C(CN(CCc1ccccc1)Cc1ccccc1)Oc1ccccc1P(=O)(O)O	–	–	–	–	–
CSc1ccccc1NC(=O)Nc1ccccc1	–	?	–	25193	–
COc1ccccc1C1Nc2ccccc2NC2=C1C(=O)CC(C)(C)C2 (centres undefined)	–	–	–	–	36.6
COc1ccccc1NS(=O)(=O)c1ccc(C(=O)NCC(c2ccco2)N2CCCCC2)cc1 (centres undefined)	–	–	–	–	–
Cc1cc(C(=O)NC(C)C2CCCO2)c(C)o1 (centres undefined)	–	·	·	·	·
c1ccc(CNc2ncnc3c2cnn3-c2ccccc2)cc1	–	–	–	16180	–
Cn1c(=O)oc2cc(S(=O)(=O)N3CCCCC3)ccc21	–	–	–	–	–
COc1ccc(CCn2c(=N)c(S(=O)(=O)c3ccc(C)cc3)cc3c(=O)n4ccccc4nc32)cc1	–	–	–	–	–
O=C(c1cc2ccccn2n1)N1CCN(c2cccc(C(F)(F)F)c2)CC1	–	–	–	20114	–
CCCCCCN1C[C@@H](O)[C@H](n2cc(COC(=O)c3ccccc3)nn2)C[C@@H]1c1ccc(C)cc1	–	–	–	–	–
OCCN(Cc1ccccc1)Cc1ccccc1Cl	–	?	–	23592	–
CCCCN(CC)CCNS(=O)(=O)c1ccc2c(c1)oc(=O)n2C	–	–	–	–	–
COc1ccccc1NS(=O)(=O)c1cccc(NC(=O)Nc2cccc(Cl)c2)c1	77	–	–	–	–
CCC1(c2ccc(F)cc2)NC(=O)N(CC(=O)NCc2ccccc2Cl)C1=O (centres undefined)	–	–	–	–	–
O=C1C2CCCCC2C(=O)N1c1ccc(NC2CCCCC2)c([N+](=O)[O-])c1 (centres undefined)	–	–	–	–	–
O=C(N/C=N/OCc1ccc(Cl)cc1Cl)NOCc1c(Cl)cccc1Cl	79.7	–	–	–	–
O=C(CCCn1c(SCC(=O)NCC2CCCO2)nc2ccccc2c1=O)NCc1ccccc1 (centres undefined)	–	–	–	22190	–
COc1ccccc1C1C(C(=O)NCc2ccccc2)=C(C)Nc2ncnn21 (centres undefined)	–	–	–	–	–
O=C(NCCN1CCN(c2ccccc2F)CC1)c1ccc2nc3ccccc3c(=O)n2c1	–	–	–	–	–
COc1ccc(CCNS(=O)(=O)c2c(C)[nH]c(C)c2C(=O)N2CCCCC2)cc1OC	–	–	–	–	–
O=C(OCc1nnc(-c2ccccc2)o1)c1cc(S(=O)(=O)N2CCOCC2)ccc1F	–	–	–	–	–
FC(F)(F)c1cc(Cl)c2nc(-c3ccccc3)c(Cc3cccc(Cl)c3)n2c1	·	–	–	–	–
CCOC(=O)C(=O)Nc1ccccc1C(=O)Nc1ccc(OC)cc1	–	–	–	19641	–
CCOC(=O)C1=NNC2(CC(=O)N(c3cc(C)cc(C)c3)C2=O)C1 (centres undefined)	–	–	–	–	–
C/C(=C\C(=O)c1ccc(Cl)cc1)Nc1ccc(N2CCOCC2)cc1	–	–	–	16147	–
SMILES	MazEF act	BoNT-A LC inh2	Anthrax LF inh2	Autofluor counter	BoNT F protease
COc1ccc(OC)c(C(C)NC(=O)c2ccc(Br)cc2)c1 (centres undefined)	–	–	–	–	–
Cc1nn(C)cc1CNC(=O)c1ccc(Br)o1	–	–	–	20359	–
CC1CCCCN1C(=O)c1ccc(Br)o1 (centres undefined)	–	–	–	–	–
Cc1cc(Cl)c2oc(C(=O)N3CCCCC3CCN3CCCC3=O)c(C)c2c1 (centres undefined)	–	–	–	–	–
COc1ccccc1N1CCN(C(=O)Cc2cccs2)CC1	–	?	–	22449	–
O=C(NC12CC3CC(CC(C3)C1)C2)c1ccccc1	–	–	–	–	–
CN(Cc1ccccc1)C(=O)NC1CCCCC1	–	?	–	22110	–
CC(C)Oc1cccc(C(=O)O)c1	–	?	–	18055	–
COc1cccc(-n2c(Cn3nc(C(F)(F)F)cc3C)n[nH]c2=S)c1	–	–	–	–	–
COC(=O)C1=C(C)Nc2ncnn2C1c1ccccn1 (centres undefined)	–	–	–	21583	–
COc1ccc(Nc2nc3ccc(C)cc3cc2C#N)c(OC)c1	139	–	–	–	–
O=C(NCCS(=O)(=O)N1CCCCC1)c1ccc2c(c1)OCO2	–	–	–	?	–

Assay outcomes (PubChem)
